From PubChem BioAssay AID1159580 (chemical genetic matrix, 2015)
About 2,000 (36%) of roughly 5,500 compounds were called active. Not shown: some 18% with an inconclusive outcome. Some of the results follow. Unmarked numbers belong to inactive results. Cut-off read from the data, not from the text of the source: active = normalized growth mostly below about 0.91 (no sharp cut-off); inconclusive = no clear call, values can overlap the other calls; inactive = mostly above about 0.92.

Experiment: chemical genetic growth profiling, strain panel (AID 1159580);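 note: tested at 20 µM; growth read once vehicle control cultures reached saturation at 30 °C; 1 = growth at the plate median or of vehicle wells; lower values mean less growth of the strain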
Conditions: S. cerevisiae deletion strains, growth OD

CCS(=O)(=O)Nc1cccc(C(=C2CCCCC2)c2cnc[nH]2)c1
normalized growth (locus YAL013W, strain DEP1, hits give low values): 0.982 | normalized growth (locus YAL040C, strain CLN3, hits give low values): 1 | normalized growth (locus YDR150W, strain NUM1, hits give low values): 1.02 | normalized growth (locus YDR363W, strain ESC2, hits give low values): 0.974 | normalized growth (locus YER002W, strain NOP16, hits give low values): 1.04 | normalized growth (locus YGR229C, strain SMI1, hits give low values): 1 | normalized growth (locus YNL153C, strain GIM3, hits give low values): 1.03 | normalized growth (locus YNL175C, strain NOP13, hits give low values): 1 | normalized growth (locus YNL197C, strain WHI3, hits give low values): 1 | normalized growth (locus YNL224C, strain SQS1, hits give low values): 1.01 | normalized growth (locus YNL322C, strain KRE1, hits give low values): 0.994 | normalized growth (locus YOR083W, strain WHI5 (second series), hits give low values): 1.02

O=S(=O)(Nc1ccc(Oc2ccc(OC(F)(F)F)cc2)cc1)c1cccc(Cl)c1
normalized growth (locus YAR019C, strain CDC15, hits give low values): 0.982 | normalized growth (locus YBL105C, strain PKC1, hits give low values): 0.973 | normalized growth (locus YBR135W, strain CKS1, hits give low values): 0.978 | normalized growth (locus YBR136W, strain MEC1, hits give low values): 0.982 | normalized growth (locus YBR160W, strain CDC28, hits give low values): 0.981 | normalized growth (locus YDL017W, strain CDC7, hits give low values): 0.982 | normalized growth (locus YDL028C, strain MPS1, hits give low values): 0.982 | normalized growth (locus YDL101C, strain DUN1, hits give low values): 0.991 | normalized growth (locus YDL108W, strain KIN28, hits give low values): 0.976 | normalized growth (locus YDL132W, strain cdc53, hits give low values): 0.988 | normalized growth (locus YDL214C, strain PRR2, hits give low values): 0.932 | normalized growth (locus YDR052C, strain DBF4, hits give low values): 0.98 | normalized growth (locus YDR054C, strain cdc34, hits give low values): 0.988 | normalized growth (locus YDR226W, strain ADK1, hits give low values): 0.984 | normalized growth (locus YDR477W, strain SNF1, hits give low values): 0.964 | normalized growth (locus YER123W, strain YCK3, hits give low values): 0.933 | normalized growth (locus YER133W, strain GLC7, hits give low values): 0.933 | normalized growth (locus YFL009W, strain cdc4, hits give low values): 0.979 | normalized growth (locus YFL029C, strain CAK1, hits give low values): 0.985 | normalized growth (locus YFR003C, strain YPI1, hits give low values): 0.977 | normalized growth (locus YFR019W, strain FAB1, hits give low values): 0.891 | normalized growth (locus YFR028C, strain CDC14, hits give low values): 0.985 | normalized growth (locus YGR040W, strain KSS1, hits give low values): 0.949 | normalized growth (locus YGR052W, strain FMP48, hits give low values): 0.958 | normalized growth (locus YGR092W, strain DBF2, hits give low values): 0.937 | normalized growth (locus YHR030C, strain SLT2, hits give low values): 0.562 (active) | normalized growth (locus YHR079C, strain IRE1, hits give low values): 0.837 | normalized growth (locus YHR082C, strain KSP1, hits give low values): 0.978 | normalized growth (locus YHR205W, strain SCH9, hits give low values): 0.955 | normalized growth (locus YIL147C, strain SLN1, hits give low values): 0.982 | normalized growth (locus YJL095W, strain BCK1, hits give low values): 0.948 | normalized growth (locus YJL128C, strain PBS2, hits give low values): 0.936 | normalized growth (locus YJL157C, strain FAR1, hits give low values): 0.946 | normalized growth (locus YJR016C, strain ILV3, hits give low values): 0.991 | normalized growth (locus YJR066W, strain TOR1 (second series), hits give low values): 0.92 | normalized growth (locus YJR066W, strain TOR1, hits give low values): 0.975 | normalized growth (locus YKL048C, strain ELM1, hits give low values): 0.945 | normalized growth (locus YKL067W, strain YNK1, hits give low values): 0.934 | normalized growth (locus YKL101W, strain HSL1, hits give low values): 0.916 | normalized growth (locus YKL193C, strain SDS22, hits give low values): 0.984 | normalized growth (locus YKL203C, strain TOR2, hits give low values): 0.995 | normalized growth (locus YLR113W, strain HOG1, hits give low values): 0.695 (active) | normalized growth (locus YLR133W, strain CKI1, hits give low values): 0.941 | normalized growth (locus YLR403W, strain SFP1, hits give low values): 0.954 | normalized growth (locus YML070W, strain DAK1, hits give low values): 0.923 | normalized growth (locus YMR001C, strain CDC5, hits give low values): 0.984 | normalized growth (locus YMR205C, strain PFK2 (second series), hits give low values): 0.954 | normalized growth (locus YMR277W, strain FCP1, hits give low values): 0.983 | normalized growth (locus YNL006W, strain LST8, hits give low values): 0.98 | normalized growth (locus YNL020C, strain ARK1, hits give low values): 0.919 | normalized growth (locus YNL161W, strain CBK1, hits give low values): 0.977 | normalized growth (locus YNL183C, strain NPR1, hits give low values): 0.991 | normalized growth (locus YNL207W, strain RIO2, hits give low values): 0.989 | normalized growth (locus YNL222W, strain SSU72, hits give low values): 0.979 | normalized growth (locus YNL307C, strain MCK1 (second series), hits give low values): 0.897 | normalized growth (locus YOL078W, strain AVO1, hits give low values): 0.991 | normalized growth (locus YOL136C, strain PFK27, hits give low values): 0.92 | normalized growth (locus YOR061W, strain CKA2, hits give low values): 0.917 | normalized growth (locus YOR119C, strain RIO1, hits give low values): 1.03 | normalized growth (locus YOR231W, strain MKK1, hits give low values): 0.887 | normalized growth (locus YOR329C, strain SCD5, hits give low values): 0.974 | normalized growth (locus YPL031C, strain PHO85, hits give low values): 0.95 | normalized growth (locus YPL153C, strain RAD53, hits give low values): 0.982 | normalized growth (locus YPL204W, strain HRR25, hits give low values): 0.941 | normalized growth (locus YPL209C, strain IPL1, hits give low values): 0.977 | normalized growth (locus YPL256C, strain CLN2, hits give low values): 0.75 (active) | normalized growth (locus YPR025C, strain CCL1, hits give low values): 0.977 | normalized growth (locus YPR106W, strain ISR1, hits give low values): 0.988 | normalized growth (locus YPR111W, strain DBF20, hits give low values): 0.969 | normalized growth (strain NNK1, hits give low values): 0.989 | normalized growth (strain TSCII, hits give low values): 0.983
